Test results from PubChem BioAssay.
The source made the active and inactive calls.

Experiments:
[1] = tested on: PRMT1 (protein arginine N-methyltransferase 1); test: PRMT1 binders on small-molecule microarrays, primary screen, biochemical, small-molecule microarray, 635 nm fluorescence (AID 1088); conditions: small-molecule microarray binding, higher = more signal;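 note: binding of Prmt1 protein to compounds spotted on small-molecule microarray slides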
[2] = yeast growth modulation, basal conditions, primary screen, YJM789 clinical isolate, OD600, 24 h (AID 1089);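 note: growth of clinical yeast isolate S. cerevisiae YJM 789 seeded 1000 cells per well; test concentration not given here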; conditions: S. cerevisiae YJM789 growth, higher = more signal, called active from +8 up or from −8 down
[3] = fission yeast growth modulation, primary screen, strain 972, OD600, 24 h, no modulator (AID 1090);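 note: basal condition with compound alone and no growth modifier present; test concentration not given here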; conditions: S. pombe 972 growth, higher = more signal, called active from +8 up or from −8 down
[4] = S. cerevisiae growth modulation with rapamycin, primary screen, strain BY4716, OD600, 96 h (AID 1091); conditions: higher = more signal, called active from +8 up or from −8 down; note: test concentration not given here
[5] = target: Torsin-1A-interacting protein 2 (Homo sapiens) (UniProt Q8NFQ8); test: LULL1 binders on small-molecule microarray, primary screen, cell lysate, human LULL1 lysate, 635/667 nm fluorescence (AID 1092); conditions: hLULL1 lysate binding, 635 nm fluorescence, higher = more signal;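 note: probe is lysate of COS7 cells overexpressing human LULL1; score merges per-feature 667 nm fluorescence with signal-to-noise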
Torsin-1A-interacting protein 2 (Homo sapiens), sequence (Q8NFQ8 whole entry, looked up): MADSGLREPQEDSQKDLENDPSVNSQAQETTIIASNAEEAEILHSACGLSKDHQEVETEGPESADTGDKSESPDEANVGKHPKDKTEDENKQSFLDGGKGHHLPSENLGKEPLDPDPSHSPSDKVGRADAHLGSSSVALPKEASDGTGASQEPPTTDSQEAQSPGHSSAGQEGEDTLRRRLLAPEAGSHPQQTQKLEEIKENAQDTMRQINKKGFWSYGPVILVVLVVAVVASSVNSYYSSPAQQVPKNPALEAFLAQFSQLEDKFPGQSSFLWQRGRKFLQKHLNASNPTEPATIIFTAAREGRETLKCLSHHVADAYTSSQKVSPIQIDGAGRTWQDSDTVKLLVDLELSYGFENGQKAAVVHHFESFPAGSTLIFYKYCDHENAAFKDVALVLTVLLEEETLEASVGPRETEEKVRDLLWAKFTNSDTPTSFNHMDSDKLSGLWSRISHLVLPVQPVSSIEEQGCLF

[6] = E. coli growth modulation, two-sided OD650, primary screen, E. coli filamentation project, strain DRC41, 24 h (AID 1093); conditions: OD650, 24 h, higher = more signal, called active from +8 up or from −8 down;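 note: MC1000 strain lacking acrAB efflux and sulA so SOS filamentation is blocked; test concentration not given here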
[7] = small-molecule microarray binders of probe aLefty2, primary screen, biochemical, biotinylated probe, 635/667 nm fluorescence (AID 1094); conditions: higher = more signal;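 note: score merges spot fluorescence near 667 nm with spot signal-to-noise ratio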
[8] = tested on: Noggin (protein binding on small-molecule microarray); test: Noggin binders on small-molecule microarray, primary screen, biochemical, 635/667 nm fluorescence (AID 1095); conditions: 635 nm fluorescence, higher = more signal;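 note: score merges 667 nm feature fluorescence with signal to noise over triplicate slides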
[9] = target: Neurogenic locus notch homolog protein 3 (Homo sapiens) (UniProt Q9UM47); test: NOTCH3 binders on small-molecule microarray, primary screen, biochemical, 635/667 nm fluorescence (AID 1096); conditions: NOTCH3 binding, 635 nm fluorescence, higher = more signal
Neurogenic locus notch homolog protein 3 (Homo sapiens), sequence (Q9UM47 whole entry, looked up): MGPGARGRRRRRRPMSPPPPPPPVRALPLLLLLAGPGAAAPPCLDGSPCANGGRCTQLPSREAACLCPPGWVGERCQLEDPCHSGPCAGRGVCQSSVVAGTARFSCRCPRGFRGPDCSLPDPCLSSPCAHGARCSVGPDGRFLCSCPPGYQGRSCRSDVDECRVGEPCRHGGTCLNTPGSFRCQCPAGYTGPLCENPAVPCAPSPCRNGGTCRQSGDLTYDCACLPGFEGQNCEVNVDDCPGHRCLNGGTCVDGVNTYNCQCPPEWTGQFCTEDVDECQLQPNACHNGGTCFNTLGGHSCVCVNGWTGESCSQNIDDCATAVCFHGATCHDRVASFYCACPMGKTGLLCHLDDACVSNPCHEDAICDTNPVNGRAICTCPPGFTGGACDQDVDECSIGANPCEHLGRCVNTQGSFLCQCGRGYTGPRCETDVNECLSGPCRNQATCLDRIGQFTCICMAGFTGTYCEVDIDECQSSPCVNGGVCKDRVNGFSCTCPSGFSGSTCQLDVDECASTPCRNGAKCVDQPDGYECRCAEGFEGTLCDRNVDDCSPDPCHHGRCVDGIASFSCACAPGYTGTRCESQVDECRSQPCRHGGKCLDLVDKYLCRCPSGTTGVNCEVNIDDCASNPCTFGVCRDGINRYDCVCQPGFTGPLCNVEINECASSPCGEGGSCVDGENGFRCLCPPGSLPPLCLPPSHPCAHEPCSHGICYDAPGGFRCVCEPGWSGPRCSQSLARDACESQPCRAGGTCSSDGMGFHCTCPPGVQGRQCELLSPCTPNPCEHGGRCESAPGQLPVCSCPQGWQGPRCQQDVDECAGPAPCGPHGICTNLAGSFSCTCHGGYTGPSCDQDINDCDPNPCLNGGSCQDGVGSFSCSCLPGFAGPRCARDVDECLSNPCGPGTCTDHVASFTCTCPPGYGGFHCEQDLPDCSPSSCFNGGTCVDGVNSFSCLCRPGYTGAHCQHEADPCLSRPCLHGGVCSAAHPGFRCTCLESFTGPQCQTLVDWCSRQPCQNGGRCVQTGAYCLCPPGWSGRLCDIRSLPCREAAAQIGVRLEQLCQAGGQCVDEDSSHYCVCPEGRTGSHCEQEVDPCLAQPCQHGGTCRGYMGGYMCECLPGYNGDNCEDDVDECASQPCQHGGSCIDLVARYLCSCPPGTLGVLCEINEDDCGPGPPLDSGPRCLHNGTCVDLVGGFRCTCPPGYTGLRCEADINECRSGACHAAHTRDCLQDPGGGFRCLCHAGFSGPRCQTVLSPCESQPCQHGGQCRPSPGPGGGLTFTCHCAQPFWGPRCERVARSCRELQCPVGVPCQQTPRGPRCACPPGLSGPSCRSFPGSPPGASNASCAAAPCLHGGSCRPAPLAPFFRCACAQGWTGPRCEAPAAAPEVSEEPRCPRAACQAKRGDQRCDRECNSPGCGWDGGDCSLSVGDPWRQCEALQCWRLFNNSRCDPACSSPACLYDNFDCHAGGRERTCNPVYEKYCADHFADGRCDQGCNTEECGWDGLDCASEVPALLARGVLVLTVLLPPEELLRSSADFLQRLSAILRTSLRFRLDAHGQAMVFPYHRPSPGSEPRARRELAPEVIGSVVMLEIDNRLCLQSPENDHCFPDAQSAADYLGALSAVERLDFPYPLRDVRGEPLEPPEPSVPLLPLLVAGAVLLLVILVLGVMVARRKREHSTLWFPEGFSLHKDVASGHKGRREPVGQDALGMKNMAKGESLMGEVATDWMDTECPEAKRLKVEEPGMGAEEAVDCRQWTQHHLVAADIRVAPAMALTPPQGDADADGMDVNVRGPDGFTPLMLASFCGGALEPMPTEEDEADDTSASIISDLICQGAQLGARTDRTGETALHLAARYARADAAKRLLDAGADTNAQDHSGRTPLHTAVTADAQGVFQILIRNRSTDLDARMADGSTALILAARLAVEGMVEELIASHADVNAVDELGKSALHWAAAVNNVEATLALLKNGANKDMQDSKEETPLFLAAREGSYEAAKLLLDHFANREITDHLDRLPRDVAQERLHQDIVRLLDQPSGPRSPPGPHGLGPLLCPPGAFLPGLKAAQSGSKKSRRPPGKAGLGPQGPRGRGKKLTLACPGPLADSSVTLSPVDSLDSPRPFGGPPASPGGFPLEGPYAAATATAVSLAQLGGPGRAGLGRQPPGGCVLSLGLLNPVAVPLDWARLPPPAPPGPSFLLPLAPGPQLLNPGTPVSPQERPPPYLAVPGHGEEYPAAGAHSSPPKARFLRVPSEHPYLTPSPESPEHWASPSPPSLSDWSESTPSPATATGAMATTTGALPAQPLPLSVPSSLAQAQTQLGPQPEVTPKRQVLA

[10] = small-molecule microarray binders of probe aEGFR, primary screen, biochemical, biotinylated probe, 635/667 nm fluorescence (AID 1097); conditions: higher = more signal;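 note: probe is a biotinylated anti-EGFR antibody binding compounds printed on slides; score combines fluorescence near 667 nm and signal to noise of each spot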

Structure (SMILES) | composite z-score [1] | z-score [2] | z-score [3] | z-score [4] | composite z-score [5] | z-score [6] | composite z-score [7] | composite z-score [8] | composite z-score [9] | composite z-score [10]
CCCc1cc2c(n1Cc1cc(F)cc(F)c1)C(C)C1CN(C(=O)c3ccccc3)C(C)(C(=O)OC)C21 (stereo not given) | 0.497 | 0.149 (inactive) | 0.744 (inactive) | 0.734 (inactive) | 3.11 | -0.738 (inactive) | 1.02 | -0.266 | 1.03 | 0.249
C=C(/C(=C/C[C@H](OC(C)=O)c1ccccc1OCCO)c1cnc2ccccc2c1)C(C)C | 0.491 | 0.0556 (inactive) | -0.0759 (inactive) | 1.11 (inactive) | 1.85 | -0.0733 (inactive) | -0.0251 | 1.24 | 0.909 | -0.044
CC#CC(=O)Oc1ccccc1C=CC(=O)OCC | 0.779 | -2.32 (inactive) | -15.4 (active) | -2.16 (inactive) | 1.33 | 0.316 (inactive) | -0.0549 | 0.664 | 0.225 | -0.0531
COCCOC(=O)N1C(=O)[C@@]2(c3cc(C#CC4(O)CCCCCC4)ccc31)[C@H](c1ccc(OCCO)cc1)N1[C@H](c3ccccc3)[C@H](c3ccccc3)OC(=O)[C@H]1[C@@H]2C(=O)N1CCN(c2ncccn2)CC1 | 1.56 | 2.64 (inactive) | 2.26 (inactive) | 6.24 (inactive) | 2.69 | 0.0846 (inactive) | -0.136 | 1.67 | 1.08 | -0.108
CCOC(=O)C1=CC[C@@H](c2ccccc2)N(S(=O)(=O)c2ccc(C)cc2)[C@H]1c1ccccc1C | 0.473 | -0.602 (inactive) | 0.903 (inactive) | -0.3 (inactive) | 1.97 | -0.3 (inactive) | 0.066 | 0.72 | 0.913 | -0.0675
COCCOC(=O)N1C(=O)[C@@]2(c3cc(C#CCNC(N)=O)ccc31)[C@H](C(=O)Nc1nc3ccccc3s1)[C@H]1C(=O)O[C@H](c3ccccc3)[C@H](c3ccccc3)N1[C@@H]2c1ccc(OCCO)cc1 | 1.55 | 1.18 (inactive) | 0.409 (inactive) | 2.79 (inactive) | 1.61 | -0.333 (inactive) | 0.711 | 0.88 | 1.06 | -0.0354
C=CCNC(=O)[C@@H]1[C@H]2C(=O)O[C@H](c3ccccc3)[C@H](c3ccccc3)N2[C@H](c2ccccc2OCCO)[C@@]12C(=O)N(C(=O)OCCOC)c1ccccc12 | 1.54 | 2.86 (inactive) | 2.29 (inactive) | 7.26 (inactive) | 2.64 | -0.442 (inactive) | 0.0615 | 1.71 | 0.884 | -0.0381
CCCC[C@@H]1C[C@H]1[C@@H](NC(=O)c1ccco1)c1ccccc1C(F)(F)F | -0.191 | 0.493 (inactive) | 1.13 (inactive) | -0.0491 (inactive) | 1.53 | -0.763 (inactive) | 1.36 | -0.339 | 0.453 | 0.856
NC(=O)NCC#Cc1ccc2c(c1)[C@]1(C(=O)N2)[C@H](c2ccc(O)cc2)N2[C@H](c3ccccc3)[C@H](c3ccccc3)OC(=O)[C@H]2[C@@H]1C(=O)O | -0.019 | 0.801 (inactive) | -0.0898 (inactive) | 0.607 (inactive) | 0.966 | -0.504 (inactive) | -0.255 | -0.581 | -0.156 | -0.191
Cc1ccc(S[C@]2(C(=O)O)CC(=O)N(C(C)C)[C@@H]2c2ccc(CO)cc2I)cc1 | 1.55 | -2.31 (inactive) | -2.85 (inactive) | 1.55 (inactive) | 2.21 | 3.25 (inactive) | 0.122 | -0.0137 | 0.271 | 0.0255
C=CCC(OC(C)=O)[C@@H]1[C@@H](N(Cc2ccc(-c3ccccc3)cc2)C(=O)c2cccc3ccccc23)c2cc(OCCCO)ccc2N1C(=O)c1ccc(-c2ccccc2)cc1 (stereo not given in full) | 0.245 | 0.21 (inactive) | -0.234 (inactive) | -0.438 (inactive) | 0.796 | 1.17 (inactive) | 0.0159 | 0.0623 | -0.0827 | 0.0009
C[N+](C)(C)CCCCCCNC(=O)[C@@H]1C[C@@H]2C(=O)N[C@@H](Cc3ccccc3)C(=O)N2[C@@H]1c1cccc(OCCO)c1 | 1.57 | -0.165 (inactive) | 0.297 (inactive) | -0.214 (inactive) | 2.87 | 1.02 (inactive) | 0.0235 | 1.82 | 1.09 | -0.0688
C=CCOC(=O)[C@H]1[C@@H]2C(=O)O[C@@H](c3ccccc3)[C@@H](c3ccccc3)N2[C@@H](c2ccc(OCCOC(=O)[C@H]3C[C@H]4C(=O)N[C@@H](CCCCNC(C)=O)C(=O)N4[C@H]3c3ccc(O)cc3)cc2)[C@]12C(=O)Nc1ccc(I)cc12 | 1.57 | 1.12 (inactive) | -2.33 (inactive) | 1.75 (inactive) | 1.81 | -2.07 (inactive) | -0.0566 | 1.5 | 1.07 | -0.0088
NC(=O)[C@@H]1[C@H]2C(=O)O[C@H](c3ccccc3)[C@H](c3ccccc3)N2[C@H](c2ccc(O)cc2)[C@@]12C(=O)Nc1ccccc12 | 1.41 | 0.0549 (inactive) | -1.41 (inactive) | 0.386 (inactive) | 3.53 | 1.11 (inactive) | -0.107 | -0.952 | 0.118 | -0.289
C=CCC(OC(C)=O)[C@@H]1[C@@H](N(Cc2ccc(-c3ccccc3)cc2)C(=O)Cc2ccc(OC)cc2)c2cc(OCCCO)ccc2N1C(=O)Cc1ccc2ccccc2c1 (stereo not given in full) | -0.137 | -0.74 (inactive) | -0.619 (inactive) | -0.238 (inactive) | 1.09 | -0.263 (inactive) | -0.153 | -0.688 | -0.0042 | -0.177
COc1ccc(C#Cc2ccc3c(c2)[C@]2(C(=O)N3)[C@H](c3ccccc3OCCO)N3[C@H](c4ccccc4)[C@H](c4ccccc4)OC(=O)[C@H]3[C@@H]2C(=O)Nc2nc3ccccc3s2)cc1 | 1.54 | 2.95 (inactive) | 1.47 (inactive) | 0.871 (inactive) | 1.95 | 0.0309 (inactive) | 0 | 0.785 | 1.09 | -0.0549
CCS[C@H]1[C@@H](C(=O)O)[C@H](c2ccc(C)cc2)N(S(=O)(=O)c2ccc(C)cc2)[C@@H]1CC | 0.811 | -0.406 (inactive) | 0.588 (inactive) | -0.0003 (inactive) | 3.26 | 0.401 (inactive) | 0.105 | -0.0193 | 1.11 | -0.0563
CN(C)C(=O)[C@]1(Cc2ccccc2N=[N+]=[N-])N=C(c2ccc(OCCCO)cc2)O[C@@H]1c1ccccc1N=[N+]=[N-] | 1.55 | -2.43 (inactive) | -2.73 (inactive) | 4.05 (inactive) | 3.2 | 0.799 (inactive) | 0.191 | 0.923 | 1.07 | -0.0111
CC(C)C(=C=CC[C@@H](O)c1ccc(OCCO)cc1)C[C@@H](O)COCc1ccccc1 | 1.54 | -1.06 (inactive) | -1.09 (inactive) | -0.418 (inactive) | 1.93 | 1.14 (inactive) | -0.192 | 1.65 | 0.652 | -0.135
O=C1c2ccccc2[C@](Cc2ccccc2I)(C(=O)NCCN2CCOCC2)[C@H](c2ccc(CO)cc2)N1C1CCCCC1 | 1.43 | -0.139 (inactive) | -0.156 (inactive) | 0.216 (inactive) | 1.53 | 1.09 (inactive) | 0.227 | 1.12 | 1.06 | 0.521
CCCC[C@@H]1C[C@H]1[C@@H](NC(=O)C(C)(C)C)c1ccc(C(F)(F)F)cc1 | 0.648 | 0.213 (inactive) | -2.71 (inactive) | 0.329 (inactive) | 0.918 | -1.67 (inactive) | 0.0823 | -1.46 | -0.434 | -0.236
CCCCCN1CC=CC23O[C@@H]4C=CCCOC(=O)C4[C@H]2C(=O)N(CCCCCO)[C@@H]3C1=O (stereo not given in full) | -0.192 | -0.286 (inactive) | -0.772 (inactive) | -0.255 (inactive) | 2.3 | 0.764 (inactive) | -0.0288 | -0.589 | -0.147 | -0.203
